Source: PubChem BioAssay (NCI)
This is part of a sample that, as a whole, favours compounds with a hit. Of some 79,000 tested, about 15% had one in any assay. Unmarked numbers belong to inactive results. The source made the active and inactive calls. Rule as the data show it: active = growth inhibition above about 70%; inactive = the rest.

Assays:
[1] = NCI Yeast Anticancer Drug Screen. Data for the rad50 strain (AID 155);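 also: 0% = growth of vehicle-only cultures of the same strain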; conditions: S. cerevisiae rad50 strain growth inhibition; at 50.0 µM; hits give high values
How it was run: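 Genetically altered yeast (DNA repair pathway); compound treatment; growth inhibition vs vehicle ctrl.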

[2] = NCI Yeast Anticancer Drug Screen. Data for the mec2-1 strain (AID 157); conditions: S. cerevisiae mec2-1 strain, at 50.0 µM, hits give high values
How it was run: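 Cells of the genetically defined mec2-1 yeast strain are incubated with test compound. Inhibition of growth is calculated against vehicle-treated controls.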

[3] = NCI Yeast Anticancer Drug Screen. Data for the sgs1 mgt1 strain (AID 161);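 also: 0% = growth of cultures given vehicle only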; conditions: S. cerevisiae sgs1 mgt1 strain, at 50.0 µM, hits give high values
How it was run: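 Read-out: growth inhibition vs vehicle controls. Cells: mutant yeast strain deficient in DNA damage repair.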

[4] = NCI Yeast Anticancer Drug Screen. Data for the cln2 rad14 strain (AID 165);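 also: 0% = growth equal to vehicle treated cultures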; conditions: S. cerevisiae cln2 rad14 strain, at 50.0 µM, hits give high values
How it was run: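 The screen exposed genetically defined yeast (cln2 rad14) to test compounds and scored growth inhibition relative to vehicle-treated controls.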

[5] = NCI Yeast Anticancer Drug Screen. Data for the bub3 strain (AID 167); conditions: S. cerevisiae bub3 mutant strain, at 50.0 µM, hits give high values
How it was run: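 Yeast carrying a defined mutation is treated with each compound, and growth is compared with that of vehicle-exposed cells to give inhibition.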

[6] = NCI Yeast Anticancer Drug Screen. Data for the mlh1 rad18 strain (AID 175); conditions: S. cerevisiae mlh1 rad18 strain growth inhibition; at 50.0 µM; hits give high values
How it was run: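 Compound-treated yeast growth, normalised to vehicle controls. Strain bears defined DNA repair mutations.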

SMILES	growth inhibition [1]	growth inhibition [2]	growth inhibition [3]	growth inhibition [4]	growth inhibition [5]	growth inhibition [6]
CCN(CC)Cc1cc(Oc2ccc(O)c(CN(CC)CC)c2)ccc1O	11.1%	8.5%	3.65%	-22.7%	11.6%	-4.4%
COc1ccc(/C=N/NC(=O)/C(C#N)=C/c2ccc(OC)cc2)cc1	23.1%	19.1%	3.7%	-11.5%	19.4%	16.4%
CCOC(=O)c1ccc(N[C@@H]2c3cc4c(cc3C(c3cc(OC)c(O)c(OC)c3)[C@H]3C(=O)OCC32)OCO4)cc1 (some centres not stated)	85.6% (active)	91.7% (active)	89.2% (active)	87.5% (active)	88% (active)	88.8% (active)
C/C(N=NC(=S)N1CCCCC1)=C1\C=CC=CN1O	10.8%	-6.8%	53.8%	97.8% (active)	43.2%	22.1%
C/C(=N\N=C(/C)c1ccc(C)cc1)c1ccc(C)cc1	10.7%	-30.3%	20.1%	6.1%	2.45%	3.7%
Nc1c(N=Nc2ccccc2)cc(S(=O)(=O)O)c2ccccc12	2.8%	-23.4%	-1.65%	6.65%	3.2%	-2.1%
COc1cccc2c1C(=O)C=CC2=O	76.8% (active)	80.7% (active)	84.3% (active)	87.2% (active)	87.2% (active)	91.8% (active)
N[C@@H](CSSc1ccccc1C(=O)O)C(=O)O	-32.9%	-7.25%	-14.4%	1.85%	0.8%	-10.3%
CC(C)=C(Cl)c1c(C)cc(C)c(CC(N)=O)c1C	-14.1%	-3.75%	-8.15%	-27.2%	-9.95%	10.1%
COc1ccccc1C1C(C(=O)Nc2ccccc2)=C(C)NC(C)=C1C(=O)Nc1ccccc1	-3.2%	-21.9%	-36.2%	15.1%	-3.85%	-11.2%
N#C/C(=C/N1C(=O)CC(=O)NC1=S)c1cccc(Cl)c1	-30.7%	-14.3%	-31.2%	18.2%	-28.8%	-48.5%
O=C(O)CCCc1ccc2sc3ccccc3c2c1	47.4%	32.6%	27.6%	50.5%	24.9%	76.8% (active)
CC(C)OC(=O)Nc1cccc(C(=O)O)c1	-6.55%	-6.55%	-2.8%	-14.5%	-16.4%	-0.85%
Cc1cc2c(C)nn(Cc3ccc(Cl)cc3)c2c(C#N)c1C	25.4%	-8.85%	15.6%	2.85%	22.1%	18.9%
O=C(C(Cl)=C(N1CCOCC1)N1CCOCC1)C(Cl)Cl	-37.9%	-18.4%	-57.5%	-15.8%	-32.9%	-34.6%
CCCCCCCC/C=C\CCCCCCCC(=O)OC(C)CC(=O)N(C)C (configuration not stated)	-18.1%	-23.4%	10.6%	-6.55%	-11.6%	3.95%
c1ccc(C2SCSCS2)cc1	12.1%	-5.45%	-15.8%	-8.4%	1.1%	6.95%
O=C(/C=C/c1ccccc1)CCc1c(O)c2ccccc2oc1=O	9.05%	-5.3%	0.45%	31.1%	1.85%	28.8%
O=S1(=O)C(c2ccc(F)cc2)=C(O)c2cc3ccccc3nc21	29.2%	30.9%	27%	21.4%	-8.85%	23.2%
O=C(O)c1ccc([N+](=O)[O-])cc1Cl	-11.9%	-10%	-1.55%	8.15%	-3.25%	-7.55%
Oc1c2cccc1Cc1cccc3c1OCCOCCOCCOCCOc1c(cccc1Cc1cccc(c1O)C3)C2	9.1%	12.8%	9.45%	13.8%	12.4%	-6.05%

SMILES	growth inhibition [1]	growth inhibition [2]	growth inhibition [3]	growth inhibition [4]	growth inhibition [5]	growth inhibition [6]
COc1ccc(Cl)cc1NC(=O)Nc1ccc(F)c([N+](=O)[O-])c1	10%	38%	29.2%	-9.8%	33.5%	23.8%
COCCOCCOCCOC(C)=O	21.6%	12.4%	8.3%	6.2%	-5.3%	-0.65%
CCC(=O)/C=C/C1=C(C)CCCC1(C)C	-9.95%	-9.65%	6.25%	-5.8%	5.8%	-13.4%
CCOC/C(=N\NC(N)=O)c1ccccc1	-16.8%	-22.2%	-22.9%	-1.85%	9.3%	-20.3%
CNC(=O)CCC(NC(=O)OC(C)(C)C)C(=O)NC(Cc1ccc(NC(=O)CCCCC(C)=O)cc1)C(=O)NCC(=O)NC (configuration not stated)	-18.3%	13.9%	-0.25%	9.8%	3.75%	-2.1%
COc1cc(C2=N/C(=C\c3ccc(Cl)c(Cl)c3)C(=O)O2)cc(OC)c1OC	-26.2%	-14.8%	24.6%	-28.7%	-4.4%	3.95%
c1ccc2cc(B(c3cccc4ccccc34)c3cccc4ccccc34)ccc2c1	14%	-8.75%	-8.4%	-25.6%	-2.25%	-23.9%
O=C(/C=C/c1ccc(O)cc1)c1ccc2c(c1)OCO2	8.05%	23.3%	25.8%	-1.55%	43%	43.8%
O=C1c2ccccc2C(C(c2ccccc2)c2ccccc2)c2ccccc21	-22%	-18.6%	-28.9%	8.45%	5.25%	-14%
C=CCNC(=S)N/C=C(/C#N)C(=O)OC	1.85%	-9.75%	-16.5%	21.6%	-8%	15.7%
Cc1ccc(/C=C/C(=O)c2sc(-n3nc(-c4ccccc4)cc3-c3ccccc3)nc2C)cc1	-2.3%	-6.85%	-29.9%	5.6%	20.1%	-7.4%
O=C1C(CO)=C[C@H](O)[C@H]2O[C@@H]12	-4.3%	0.3%	-9.45%	7.85%	8.65%	-29.4%
Cc1ccc(C(=O)Oc2ccccc2)cc1	-3.35%	-5.1%	-11.7%	-34.2%	-7.2%	-20%
CCOc1ccc(N=Cc2cc(Br)ccc2O)cc1	2.55%	0.6%	1.5%	-0.5%	1.15%	-13.4%
COc1ccc(NC(=O)Nc2ccc(SC)cc2)c(Cl)c1	0.75%	5.6%	-2.8%	-13.9%	19.5%	20.9%
COc1ccc2c(c1)N=C(NNC1=Nc3cc(OC)ccc3SC1)CS2	-9.1%	3.15%	14.4%	-14.9%	-4.7%	3.9%
CCOC(=O)C(=O)/C(=C/N1CCNC1=S)C(=O)OCC	-28.6%	-9.05%	-26.8%	32.4%	-4.35%	-25.9%
CC(=O)NC(CC(=O)O)C(=O)Nc1ccccc1 (configuration not stated)	13.8%	36.8%	16.6%	13.6%	8.9%	13.4%
O=C1CCCc2cc3c(cc21)CC1(C3)Cc2cc3c(cc2C1)C(=O)CCC3	-8.8%	-7.25%	-5.8%	-10.3%	-11.2%	-9%
CCOc1nc2c(c(=O)n(C)c(=O)n2C)n1C	26.9%	-7.55%	-6.25%	8%	7.65%	20.9%
C[C@@H]1C(=O)CC2(O)[C@@]13C[C@@H](OC(=O)[C@@H]3O)[C@@H](C)[C@@]21COC1=O (some centres not stated)	13.8%	14.2%	-20.6%	-6.65%	-28.1%	-47.1%
